Source: PubChem
Only some compounds are listed: those with a hit (about 6% of all), similar ones and a draw of the others.
DRD3 antagonist: qHTS of D3 Dopamine Receptor Antagonist: qHTS | D3R cells, DiscoveRx beta-arrestin luminescence, antagonist mode; hits give low values | max response, negative = inhibition, % | 360,000 compounds, 2.5% hits; in the data active = max response below about -50%; inconclusive = no clear call, values can overlap the other calls; note: % is set by controls: 0 for no effect and ±100 for the full control effect
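Cells expressing the human receptor were seeded at 1500 cells/well, incubated overnight at 37 degrees C in 5% CO2, then exposed to library compounds with dopamine controls for 90 minutes at 37 degrees C before luminescent detection.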
D1 agonist: Allosteric Agonists of the Human D1 Dopamine Receptor: qHTS | D(1A) dopamine receptor (Homo sapiens), P21728 | HEK293 T-REx D1 cells, calcium flux, agonist mode | activation, % at 2 µM | 360,000 compounds, 1% hits | AID 504660, 2011; in the data active = activation above about 30%; note: 0% is about no effect
Target sequence (P21728 whole entry, looked up): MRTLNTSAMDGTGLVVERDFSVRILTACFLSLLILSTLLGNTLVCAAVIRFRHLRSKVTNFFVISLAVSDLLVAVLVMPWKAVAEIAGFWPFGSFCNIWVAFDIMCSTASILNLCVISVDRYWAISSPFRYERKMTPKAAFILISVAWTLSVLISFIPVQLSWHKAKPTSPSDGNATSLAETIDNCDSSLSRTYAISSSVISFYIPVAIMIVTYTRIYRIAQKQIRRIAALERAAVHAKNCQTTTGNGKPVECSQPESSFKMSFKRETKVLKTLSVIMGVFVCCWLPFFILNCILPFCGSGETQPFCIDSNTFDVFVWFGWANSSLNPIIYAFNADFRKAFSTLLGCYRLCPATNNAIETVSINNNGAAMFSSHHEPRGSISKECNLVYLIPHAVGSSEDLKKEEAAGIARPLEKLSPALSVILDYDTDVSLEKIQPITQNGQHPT
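Inducible HEK293 T-REx D1 cells, force-coupled to calcium signalling, were plated at 4000 cells/well with tetracycline and held overnight at 30 C. After no-wash calcium dye loading, compound-evoked calcium rise over 180 s flagged agonists.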
D1 antagonist: Antagonist of Human D 1 Dopamine Receptor: qHTS; activity change, negative = inhibition, % at 10 µM; AID 504652, 2011; 360,000 compounds, 3.2% hits; HEK293 TREx D1 cells, calcium flux, dopamine EC80; hits give low values; in the data active = activity change below about -30%; note: % is set by controls: 0 for no effect and ±100 for the full control effect
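Compound effects on dopamine-evoked calcium signalling were measured in tetracycline-induced HEK293 Trex D1 cells. Dopamine at EC80 followed a 180 s compound pre-read, and fluorescence was tracked kinetically for 180 s more.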
D3 ag: qHTS of D3 Dopamine Receptor Agonist: qHTS; D(3) dopamine receptor (Homo sapiens), P35462; D3R DiscoveRx beta-arrestin cells, luminescence, 90 min; max activation, %; 410,000 compounds, 0.58% hits; AID 652048, 2013; in the data active = max activation above about 30%; note: 0% is about no effect
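Agonist mode: compounds and dopamine controls were applied to plated cells for 90 min at 37 degrees C after an overnight attachment at 1500 cells/well. Luminescent read-out followed 30 - 60 minutes at room temperature with DiscoveRx detection reagent.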
D1 PAM: Potentiators of Human D1 Dopamine Receptor: qHTS; D(1A) dopamine receptor (Homo sapiens), P21728; HEK293 TREx D1 cells, calcium flux, dopamine EC20 potentiation; potentiation, % at 10 µM; 360,000 compounds, 0.036% hits; in the data active = potentiation above about 30%; note: 0% is about no effect
The depositor's hits bear a star.

For CCCN1CCc2c(sc(NC(=O)Cc3ccc(F)cc3)c2C(N)=O)C1 the results were DRD3 antagonist -59*, D1 agonist 4, D1 antagonist -1, D3 ag -19 and D1 PAM -6.
Screening CC(=O)c1c(C)[nH]c(C(=O)COc2cc(C)ccc2C(C)C)c1C returned DRD3 antagonist 21, D1 agonist 19, D1 antagonist -36*, D3 ag 11 and D1 PAM -15.
For CCN(CC)S(=O)(=O)c1cc(C(=O)OCC(=O)Nc2cccc(S(=O)(=O)N(C)C)c2)ccc1F the results were DRD3 antagonist 4, D1 agonist 1, D1 antagonist -40*, D3 ag -1 and D1 PAM -4.
For CC1CC(C)CN(c2oc(-c3ccco3)nc2C#N)C1 (centres undefined) the results were DRD3 antagonist 1, D1 agonist 1, D1 antagonist -46*, D3 ag -2 and D1 PAM 4.
For CC1CCN(c2ccc3c(c2)S(=O)(=O)c2cccc(C(=O)NCc4ccc(F)cc4)c2C3=O)CC1 the results were DRD3 antagonist 82, D1 agonist 337*, D1 antagonist -20, D3 ag 15 and D1 PAM -2.
Cc1ccc(NC(=O)C2CCCN(S(=O)(=O)c3c(C)nn(C)c3C)C2)c(C)c1 (centres undefined) was read as D1 agonist -1, D1 antagonist -2, D3 ag 4 and D1 PAM 5.
Screening N#CN1CCC(NS(=O)(=O)c2ccc(F)cc2)CC1 returned D1 agonist -1, D1 antagonist -7 and D1 PAM 8.
CCC(=O)NS(=O)(=O)c1ccc(-c2c(-c3ccccc3)noc2C)cc1 was read as D3 ag 5.
Screening COC(=O)c1ccc(CN2C(=O)NC(CC(C)C)C2=O)cc1 (centres undefined) returned DRD3 antagonist 9, D1 agonist 7, D1 antagonist -32*, D3 ag -1 and D1 PAM 2.
`CCC(C)NCCOc1cccc(Br)c1` (centres undefined) gave DRD3 antagonist -72*, D1 agonist 5, D1 antagonist 5, D3 ag 0 and D1 PAM -3.
`CS(=O)(=O)c1nc(-c2ccc(Br)cc2)cc(-c2ccccc2)c1C#N` gave DRD3 antagonist -17, D1 agonist 4, D1 antagonist -21, D3 ag 12 and D1 PAM -5.
For Cc1ccccc1NC(=O)CC1SC(=O)N(c2ccccc2)C1=O (centres undefined) the results were DRD3 antagonist -92*, D1 agonist 1, D1 antagonist -3, D3 ag 1 and D1 PAM -9.
For COc1ccc(OCCCC(=O)Nc2cccc(C(C)=O)c2)cc1 the results were DRD3 antagonist -10, D1 agonist 9, D1 antagonist -47*, D3 ag 0 and D1 PAM -5.
CNc1cnn(-c2ccccc2)c(=O)c1Cl was read as DRD3 antagonist 2, D1 agonist 2, D1 antagonist -71*, D3 ag -5 and D1 PAM -1.
For CC(=O)Nc1ccccc1-c1nc2ccccc2n(CC(=O)c2ccc(C)c(C)c2)c1=O the results were D1 agonist 0, D1 antagonist -2, D3 ag -20 and D1 PAM -2.
Oc1ccc(Cl)cc1N=Cc1sc2ccccc2c1Cl was read as DRD3 antagonist -16, D1 agonist 0, D1 antagonist 3, D3 ag 3 and D1 PAM -4.
For COc1ccc(NC(=O)c2sc3nc4c(c(-c5ccc(OC)cc5)c3c2N)C(=O)CC(C)(C)C4)cc1 the results were D1 agonist 12, D1 antagonist -36*, D3 ag 2 and D1 PAM -4.
For CC(=O)N1c2ccc(S(=O)(=O)NCc3ccc(Cl)cc3)cc2CC1C (centres undefined) the results were D1 agonist 8, D1 antagonist -32*, D3 ag -13 and D1 PAM -5.
Screening COCCCNC(=O)c1ccc(Cn2c(=O)c3cccn3c3cccnc32)cc1 returned D1 agonist 1, D1 antagonist -8, D3 ag -2 and D1 PAM -5.
Cc1oc2ncn(CC(C)C)c(=O)c2c1C(=O)NC(C)c1ccccc1 (centres undefined) was read as D1 agonist 0, D1 antagonist -2, D3 ag -6 and D1 PAM 1.
Screening COc1ccc(N2C(=O)CSC23C(=O)N(CC(=O)NC2CCCCC2)c2ccccc23)cc1 (centres undefined) returned D1 agonist 1, D1 antagonist 8, D3 ag -14 and D1 PAM -1.
Screening COc1ccc(F)cc1-c1cc(C(=O)NCc2cccc(C(F)(F)F)c2)[nH]n1 returned DRD3 antagonist -24 and D3 ag -5.
`Cn1cnnc1SCC(=O)Nc1ccc(Br)cc1F` gave DRD3 antagonist 6, D1 agonist 1, D1 antagonist 1, D3 ag 32* and D1 PAM -3.
CCOc1ccc(NC(=O)c2cc(S(=O)(=O)NC3CCCC3)ccc2F)cc1 was read as D1 agonist 0, D1 antagonist -24, D3 ag -3 and D1 PAM -4.
Screening CC(=O)Nc1ccc(NC2=C/C(=N/S(=O)(=O)c3cccs3)c3ccccc3C2=O)cc1 returned DRD3 antagonist -66*, D1 agonist 0, D1 antagonist -5, D3 ag -18 and D1 PAM -2.
Screening O=C(c1ccc(S(=O)(=O)N2CCOCC2)cc1)N1CCN(c2cccc(Cl)c2)CC1 returned DRD3 antagonist -69*, D1 agonist 19, D1 antagonist 0, D3 ag 10 and D1 PAM -2.
COc1ccc(OC)c(N/C(N)=N/c2nc(C)cc(C)n2)c1 was read as DRD3 antagonist 6, D1 agonist 3, D1 antagonist -26, D3 ag 7 and D1 PAM -7.
CN1CCN(C(=O)/C(=C\c2ccccc2)c2ccccc2)CC1 was read as DRD3 antagonist -55*, D1 agonist 2, D1 antagonist 0, D3 ag 3 and D1 PAM 5.
For O=C(/C=C/Nc1ccc(F)c(Cl)c1)c1ccco1 the results were DRD3 antagonist inconclusive, D1 agonist 8, D1 antagonist -37*, D3 ag 3 and D1 PAM 19.
Screening Cc1cccc(NC(=S)NCc2cccn2C)c1 returned DRD3 antagonist -13, D1 agonist 7, D1 antagonist -25, D3 ag 4 and D1 PAM -4.
Screening Cc1cc(-c2ccc(S(=O)(=O)Nc3ccc(Br)c(C)c3)s2)on1 returned D1 agonist 3, D1 antagonist -28, D3 ag -2 and D1 PAM -5.
CNCCOc1ccccc1-c1ccccc1 was read as DRD3 antagonist inconclusive, D1 agonist 1, D1 antagonist -1, D3 ag -1 and D1 PAM -3.
